The values that follow come from ChEMBL document CHEMBL4513216, “Probing the Open Global Health Chemical Diversity Library for Multistage-Active Starting Points for Next-Generation Antimalarials” (ACS Infect Dis, 2020).

Hit rate of the full screen: of about 69,000 compounds, about 8,600 (12%) showed an effect of 50% or more. This excerpt belongs to a sample that is enriched for strong results.

The experiment deals with Plasmodium berghei. Kind of experiment: Screen against P. berghei liver stage (PbLuc), transformed with Luciferase, at 10uM. The class given is functional, HepG2. Conditions: tested at 10 uM.
Take `Cc1ccc(-c2cc(C(=O)NCCN3CCCS3(=O)=O)[nH]n2)cc1`: the INHIBITION is -8.15%.
Turning to `CCC[C@H]1CN(CCS(C)(=O)=O)C[C@@H]1NC(=O)c1ccn(C)n1`, the INHIBITION turned out to be 61.2%.
As for `O=C(NCc1ccccn1)[C@@]12CCO[C@@H]1CCN(Cc1ccccn1)C2`, the INHIBITION was 51.2%.
On to `CN1CCCN(C[C@@H]2CN(C(=O)CC3CCC3)C[C@@H]2CO)CC1`, for which the INHIBITION amounted to -6.91%.
Consider `Cn1ccc2c(-c3cc(N)nc(N4CCOCC4)n3)ccnc21`, for which the INHIBITION is given as 18.8%.
Regarding `CC(=O)N(Cc1noc(C)n1)C1CCN(Cc2cccc(C#N)c2)C1` (centres undefined), the INHIBITION came out at -18%.
As for `CCN(CC1CN(Cc2nccn2CC)CCO1)c1cccnn1` (centres undefined), the INHIBITION stood at 41.4%.
As to `CN1CCC(c2n[nH]cc2-c2ccnc(N)c2)C1` (centres undefined), the INHIBITION is 16.05%.
For `CCC(C)N(Cc1cnc(NC(C)C)nc1)Cc1ccsc1` (centres undefined), the INHIBITION came out at 30.4%.
With `O=C(c1ccc(-c2ccc(O)nc2)s1)N1CCSCC1`, the INHIBITION stood at 3.295%.
As to `Cc1cc(C)c(CNC(=O)NC2CCOCC2)c(=O)[nH]1`, the INHIBITION stood at 27.7%.
For `Cc1nc(C2CCCN2CCCS(=O)(=O)c2ccccc2)no1` (centres undefined), the INHIBITION was determined as 3.603%.
Turning to `Cc1cc(C)n(CC2CN(c3ncnc4[nH]ccc34)CCO2)n1` (centres undefined), the INHIBITION is on record as -21.7%.
As to `CCCC(=O)N1CCC(Cc2ccccc2-c2ccccc2)(C(N)=O)C1` (centres undefined), the INHIBITION worked out at -31%.
In the case of `CC1CC(=O)c2cc(C(=O)N3CCc4ccccc43)c(=O)[nH]c2C1` (centres undefined), the INHIBITION is recorded as 21.5%.
With `CC(=O)NCCNC(=O)NCC1Cc2ccccc2O1` (centres undefined), the INHIBITION is on record as 1.56%.
The figure for `CSCc1noc(CNC2CCCC(C)(C)C2)n1` (centres undefined) is 16.9%.
Take `Cc1[nH]c2ccc(Cl)cc2c1CCNc1ncnc2c1CCNC2`: the INHIBITION came out at 92.5%.
As to `CCCc1nc(C(=O)N(C)Cc2cc(CC)no2)cs1`, the INHIBITION is -59.5%.
In the case of `COCC1c2c(cnn2C)CCN1Cc1ccc(C)cc1` (centres undefined), the INHIBITION came to 31.7%.
For the compound `COc1cc(C(=O)NC(CC(=O)O)c2cccs2)cc(OC)c1C` (centres undefined), the INHIBITION is on record as 5.03%.
`CCn1cc(NC(=O)C2CCC(=O)N2Cc2ccco2)cn1` (centres undefined): the INHIBITION came out at 20.4%.
As to `Cc1noc(C)c1-c1cc(C2CCNCC2)ccn1`, the INHIBITION is 20.8%.
For `Cc1ccc(S(=O)(=O)N2C[C@H](C3CC3)[C@@H](N)C2)cc1F`, the INHIBITION stood at 22.5%.
In the case of `COc1cccn(CC(=O)N2CCCC3(CCOCC3)C2)c1=O`, the INHIBITION is 40.9%.
For the compound `Cc1ccc(CCC(=O)N2CCOCC2)cc1Cl`, the INHIBITION is -18%.
For `Cc1ccc(CN2C(=O)OCC2CO)c2ccccc12` (centres undefined), the INHIBITION was 40.3%.
Regarding `CC(C)OCc1nn(C)c2c1CCN(Cc1ccco1)C2`, the INHIBITION was -16.9%.
Regarding `CN1CC2(CCN(Cc3cccnc3)CC2)c2cccc(F)c21`, the INHIBITION is reported as -16.9%.
As to `CC1CCCN(CCCNC(=O)c2ccc(N(C)S(C)(=O)=O)cc2Cl)C1` (centres undefined), the INHIBITION stood at 53.7%.
On to `Cc1cccc(OCCN2CCCC(c3cc(C(N)=O)[nH]n3)C2)c1` (centres undefined), for which the INHIBITION is given as -46.4%.
As to `CCn1nccc1CNC(=O)C1CCCO1` (centres undefined), the INHIBITION was determined as 17%.
The figure for `CO[C@@H]1CC[C@H]2[C@H]1OCCN2C(=O)COc1ccc(C)cc1` is 47.5%; for `COc1ccsc1C(=O)NC1CCN(c2cccc(F)c2)CC1` it is 84.1%.
Turning to `CCCc1noc(CCC(=O)Nc2cc(C(F)(F)F)c[nH]c2=O)n1`, the INHIBITION was determined as 52.2%.
As for `COC[C@@H]1CC[C@H]2[C@H](CCN2C(=O)c2ccncc2F)O1`, the INHIBITION is recorded as 29%.
`CC(C)CSCCN1CCCN(S(C)(=O)=O)CC1`: the INHIBITION is 75.6%.
The figure for `Cc1cc(F)cc(S(=O)(=O)NC(=O)CCc2cncc(F)c2)c1` is 38.9%; for `O=C(Cn1cccn1)NCC1(c2ccccc2)CC1` it is -8.3%.
On to `CCn1cc2c(n1)C(COCC1CC1)CN(c1ccc(C)nn1)C2` (centres undefined), for which the INHIBITION is reported as 41%.
Consider `CN(Cc1ccncc1)C1COC2(CCN(c3ncc(F)cn3)CC2)C1` (centres undefined), for which the INHIBITION came to 37.8%.
In the case of `CSCc1cc(F)ccc1CNC(=O)N1CCC(CO)CC1`, the INHIBITION was found to be 56.6%.
`C=Cc1ccc(C(=O)N2CCCC(Nc3ccc(F)cc3)C2)cc1` (centres undefined): the INHIBITION is reported as 36.8%.
Regarding `CCC(N)C(=O)N1CCC(OCc2ccc(Cl)c(Cl)c2)CC1` (centres undefined), the INHIBITION amounted to 47.7%.
Consider `CS(=O)(=O)NCc1cnc2n1CCN(Cc1ccoc1)CC2`, for which the INHIBITION is given as 33%.
The figure for `N#Cc1ccc(CN2CCN(C(=O)c3cc(C4CC4)[nH]n3)CC2)cc1` is 84.2%; for `Cc1ccc(CN2CC[C@H]3[C@H]2CCN3S(=O)(=O)C2CC2)cc1` it is 8.85%; for `Cn1ncc2c1NC(=O)CC2c1ccc(Cl)cc1Cl` (centres undefined) it is 34%.
Regarding `Cc1cnn(CC2CCN(CC(O)c3ccccc3F)CC2)c1` (centres undefined), the INHIBITION is -30.8%.
Consider `CC(=O)NCC1CCC2(CCN(c3ncnc4oc(C)nc34)CC2)O1` (centres undefined), for which the INHIBITION is given as 34.9%.
The figure for `CC(C)NCc1nc(-c2ccc3c(c2)OCO3)c[nH]1` is -40.5%.
For `c1cc(CN2CCOCC3(CCNCC3)C2)ccn1`, the INHIBITION is on record as 63.7%.
With `C=c1ncsc1=C1NN=C(C2CCCN2C(=O)c2ccn(CC)n2)O1` (centres undefined), the INHIBITION was 9.535%.
Regarding `CN(Cc1cc[nH]n1)C(=O)c1ccc2c(c1)nc(N1CC[C@H](O)C1)n2C`, the INHIBITION came to 22.6%.
The result for `Cn1cnc2c1CCN(Cc1nc(Cc3ccccc3)no1)C2` reads 52.7%; that for `Cc1cccc(N(CCC(N)=O)C(=O)c2cnccn2)c1`, 12.9%.
The result for `O=C(CCC1CCCCC1)NCc1nnc2ccccn12` reads -18.7%; that for `CN(C)c1ncc(CN2CCOC(C(=O)Nc3ccccc3)C2)cn1` (centres undefined), 23.9%.
The result for `CCN(C)C(=O)c1ccc(N(C)Cc2cc(-c3ccncc3)no2)nc1` reads 5.17%.
As for `O=C(c1cnccn1)N1C[C@H]2CC[C@@H](C1)N(C(=O)CCc1ccsc1)C2`, the INHIBITION was -69.6%.
As to `CC(C)c1cc(C(=O)N2CCN(Cc3ccco3)CC2)n[nH]1`, the INHIBITION is given as 14.3%.
The figure for `Cc1ncccc1-c1cc2cccnc2n1CCCNC(=O)C1CC1` is 25.8%.
Turning to `COCCNC(=O)c1cc(-c2cc[nH]n2)n2ccccc12`, the INHIBITION is -22.5%.
As for `O=C(CNCc1ccccc1Cn1cccn1)Nc1cnccn1`, the INHIBITION is 38.5%.
For the compound `O=C1CCC(c2ccccc2)=NN1CN1CCCCCC1`, the INHIBITION is given as 25.3%.
Consider `Cc1nc(N2CCOCC2)nc2c1CCN(Cc1nccn1C)CC2`, for which the INHIBITION came out at 38.5%.
As for `Cc1ccccc1NC(=O)c1cncc(C2CCNCC2)n1`, the INHIBITION is given as -20.6%.
For the compound `O=C([C@@H]1CCO[C@@H]2CCN(CC3CCOCC3)C[C@H]21)N1CCCC1`, the INHIBITION is 30.3%.
In the case of `CN(C)C(=O)c1noc2c1CN(C(=O)CCCN1CCCCC1)CC2`, the INHIBITION is listed as 41.5%.
As for `c1cncc(-c2nccc(CN3CCCC3)n2)c1`, the INHIBITION was found to be 51.2%.
Consider `NS(=O)(=O)c1ccc(NCc2ccccc2F)cc1C(F)(F)F`, for which the INHIBITION was 82.3%.
For `Cc1nc(C)n(CCCNC(=O)C(C)n2ccnc2C(C)C)n1` (centres undefined), the INHIBITION came to -129%.
For the compound `O=C(c1ccco1)N1Cc2cnn(CC3CC3)c2C(COCC2CC2)C1` (centres undefined), the INHIBITION was found to be 50.4%.
With `O=C(c1ccc(-c2cccc3c2CCNC3)o1)N1CCCC1`, the INHIBITION stood at 9.56%.
